Assay outcomes from PubChem BioAssay.
In the library only some 2.9% were active in any assay of this set; here they are far more common.
Pol eta inh: qHTS for Inhibitors of Polymerase Eta. 390,000 tested, 1.2% active. Potency, µM (titrated, usually from 114 µM), for inactives: at the top dose activity change, negative = inhibition, usual class: inhibitors. recombinant Pol eta, fluorescent DNA replication assay; also: potency is read from the fitted curve at half-maximal effect; % is scaled to controls: 0 for no effect and ±100 for the full control effect
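Pol eta (10 nM) was preincubated with compounds for 15 min at room temperature, after which fluorescent replication substrate (50 nM final) was added to start the reaction. Fluorescence was read kinetically at 0 and 10 min.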
PI5P4K alpha inh: qHTS for Inhibitors of phosphatidylinositol 5-phosphate 4-kinase (PI5P4K); max response, %; PI5P4Kalpha enzyme, ADP-Glo luminescence, 60 min; stronger effect = lower value; 330,000 tested, 1.2% active; AID 652105, 2013; Phosphatidylinositol 5-phosphate 4-kinase type-2 alpha (Homo sapiens), P48426; active = max response of -50% or lower; inconclusive = between -30% and -50%; inactive = -30% or higher; also: value at the top dose of about 77 µM; % is scaled to controls: 0 for no effect and ±100 for the full control effect
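Reactions run in 0.038 M HEPES pH 7.4, 0.28 mM EGTA, 0.1% CHAPS and 5% DMSO, with PI5P4Kalpha, substrate, compound and 5 microM ATP final, one hour at room temperature. Readout is ADP-Glo luminescence.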
ALOX12 inh: Primary qHTS assay for inhibitors of human arachidonate 12S-lipoxygenase (ALOX12): Round 2 | Polyunsaturated fatty acid lipoxygenase ALOX12 (Homo sapiens), P18054 | Potency, µM (doses to about 108 µM), for inactives: top-dose activity change, negative = inhibition, hits mostly inhibitors | 580,000 tested, 1.1% active | purified 12hLO, xylenol orange hydroperoxide absorbance; also: potency is read from the fitted curve at half-maximal effect; % is scaled to controls: 0 for no effect and ±100 for the full control effect
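Hydroperoxide product was detected by ferrous iron/xylenol orange as the 573 to 405 nm absorbance ratio. Arachidonic acid at 40 uM (final) was turned over for 30 min at room temperature by 150 nM human 12hLO, pH 7.0 Hepes buffer, after 15 min compound preincubation.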
POLI inh: qHTS for Inhibitors of Polymerase Iota; Pol iota fluorescent replication assay, 10 min; Potency, µM (doses to about 115 µM), for the others: top-dose activity, negative = inhibition, actives largely listed as inhibitors; 390,000 tested, 1% active; DNA polymerase iota (Homo sapiens), Q9UNA4; also: potency is read from the fitted curve at half-maximal effect
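Fluorescent replication assay read twice, at 0 min and 10 min after adding 50 nM (final) substrate. Enzyme (10 nM) and compounds were first incubated 15 min at room temperature; enzyme-free buffer wells were negative controls.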
Pol kappa inh: qHTS for Inhibitors of Polymerase Kappa; 400,000 tested, 0.53% active; AID 588579, 2011; Potency, µM (top dose mostly 107 µM), for the others: at the highest dose activity, negative = inhibition, most hits filed as inhibitors; purified Pol kappa, fluorescent DNA synthesis assay, 10 min; also: potency is read from the fitted curve at half-maximal effect; % is scaled to controls: 0 for no effect and ±100 for the full control effect
Target sequence (Q9UBT6 whole entry, looked up): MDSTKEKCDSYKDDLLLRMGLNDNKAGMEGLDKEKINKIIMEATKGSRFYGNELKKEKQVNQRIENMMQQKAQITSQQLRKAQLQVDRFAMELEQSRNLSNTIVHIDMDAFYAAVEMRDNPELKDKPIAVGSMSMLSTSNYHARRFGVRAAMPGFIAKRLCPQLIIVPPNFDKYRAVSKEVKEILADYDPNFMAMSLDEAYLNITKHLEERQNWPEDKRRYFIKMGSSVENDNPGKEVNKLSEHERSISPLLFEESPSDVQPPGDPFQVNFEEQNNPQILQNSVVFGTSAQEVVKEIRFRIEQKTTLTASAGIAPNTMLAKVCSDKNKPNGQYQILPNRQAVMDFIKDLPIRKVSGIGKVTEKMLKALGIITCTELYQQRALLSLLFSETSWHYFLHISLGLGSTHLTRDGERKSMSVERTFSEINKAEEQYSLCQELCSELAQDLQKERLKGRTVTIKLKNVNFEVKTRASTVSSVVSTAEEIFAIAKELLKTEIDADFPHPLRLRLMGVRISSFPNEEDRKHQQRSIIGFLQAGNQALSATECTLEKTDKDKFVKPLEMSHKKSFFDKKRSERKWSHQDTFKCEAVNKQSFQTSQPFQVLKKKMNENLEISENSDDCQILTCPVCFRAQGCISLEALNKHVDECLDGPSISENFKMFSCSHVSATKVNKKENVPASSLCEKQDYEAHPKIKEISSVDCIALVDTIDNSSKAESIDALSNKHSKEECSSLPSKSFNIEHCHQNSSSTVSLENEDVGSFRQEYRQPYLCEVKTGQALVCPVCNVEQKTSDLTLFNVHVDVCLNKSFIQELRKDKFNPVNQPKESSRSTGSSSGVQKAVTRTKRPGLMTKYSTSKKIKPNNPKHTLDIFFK
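50 nM final substrate added after 15 min RT preincubation of 10 nM Pol kappa with compound; fluorescence read at 0 and 10 min.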
POLB inh: qHTS Assay for Inhibitors of DNA Polymerase Beta | P06746 | Pol beta primer extension/strand displacement, fluorescence kinetic | Potency, µM (series often up to 114 µM), inactives show at the highest dose activity change, negative = inhibition, hits mostly inhibitors | 340,000 tested, 1.3% active; also: potency is read from the fitted curve at half-maximal effect; % is scaled to controls: 0 for no effect and ±100 for the full control effect
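Pol beta (10 nM) was preincubated with compound for 15 min at room temperature. The reaction was then started with 50 nM substrate and read immediately and after a further 10 min at room temperature.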
* hit, by the source's call; ? = inconclusive; nt = no result given; ! = not active in a repeat; [ ] = another dose, or the depositor's remark. Unless noted, calls follow the shape of the dose curve; as a rule, active = well fitted inhibition curve with a large enough effect; inconclusive = small, poorly fitted or top-dose-only effect, or another doubt; inactive = no such curve, though single readings can be large or run the other way.

SMILES	Pol eta inh	PI5P4K alpha inh	ALOX12 inh	POLI inh	Pol kappa inh	POLB inh
CC(=O)N1CCC(N[C@@H]2C[C@H](COc3cccc(C)n3)[C@@H](O)[C@H]2O)CC1	nt	nt	16µM*	nt	nt	nt
CCOc1cc(C2C(C#N)=C(N)Oc3n[nH]c(-c4ccccc4)c32)ccc1O (centres undefined)	1%	?	?	25µM*	-2%	37%
Cc1ccsc1CNS(=O)(=O)c1cccs1	nt	nt	4%	nt	nt	nt
CCc1c(C(=O)/C=C/c2cccc(C#N)c2)oc2ccccc12	nt	nt	10%	nt	nt	nt
C/C(=N\NC(=S)Nc1ccc(F)cc1)c1ccc2c(c1)OCCO2	-13%	-10	35µM*	10%	4%	21%
Cc1coc2c1C(=O)C(=O)c1c-2ccc2c(C)cccc12	28µM*	-56*	?	?	79µM*	20µM*
Cc1ccc(NC(=S)NC(=O)c2ccc(F)cc2)cc1S(=O)(=O)Nc1ccccc1Cl	-4%	7	5µM*	79%	-26%	12%
CCOc1ccc2c(=O)c(Oc3ccccc3OCC)coc2c1	-6%	4	26%	89µM*	-14%	-17%
Cc1ccc2nc(C)cc(SCC(=O)N/N=C/c3ccco3)c2c1	8%	1	1%	-16%	-14%	40µM*
Cc1ccccc1OCc1nnc(SCC(=O)O)n1-c1ccccc1	-3%	?	-14%	?	-18%	-26%
N#Cc1c(-c2ccncc2)cc(-c2ccc(F)cc2)nc1N	4%	1	-10%	141%	-15%	26%
COc1ccc(C(=O)O/N=C(/c2ccccc2)c2ccncc2)cc1	-7%	2	10%	11%	-3%	2%
COc1ccc(NC(=O)/C(C#N)=C/c2ccc(-c3ccccc3C(=O)O)o2)cc1	-17%	0	0%	18%	-22%	23%
O=C(NCC1CC1)c1cccc(OC2CN(Cc3ccc(F)cc3F)C2)c1	nt	nt	25µM*	nt	nt	nt
COC(=O)c1ccc2nc(-c3ccco3)c(Cc3cccc(Cl)c3)n2c1	nt	-8	16µM*	nt	nt	nt
C/C(=C\c1ccc(C(=O)O)cc1)c1ccc2c(c1)C(C)(C)CCC2(C)C	?	32	12%	32µM*!	?	?
CC(=O)Nc1ccc(S(=O)(=O)Nc2nc3ccccc3nc2Nc2ccc(S(N)(=O)=O)cc2)cc1	-7%	-7	-15%	155%	-13%	22%
Cc1ccc(CCN2CCC3(Cc4ccccc4CN([S+](C)(=O)[O-])C3)C2)cc1 (centres undefined)	nt	nt	7.1µM*	nt	nt	nt
COc1ccc(CC(=O)Nc2ccc([C@@H](O)[C@H]3COCC(=O)N3Cc3ccc(C(F)(F)F)cc3)cc2)cc1	nt	nt	3%	nt	nt	nt
COc1cc(/C=N/NC(=S)NCc2ccccc2)ccc1OCC#N	-11%	-6	?	-5%	-4%	29%
Cc1cc(C)cc(C(=O)N(c2cc(C)cc(C)c2)C2C=CS(=O)(=O)C2)c1 (centres undefined)	nt	nt	-10%	nt	nt	nt
S=c1ncc2[nH]c(=S)[nH]c2[nH]1	-15%	-84*	nt	?	-9%	nt
O=C1/C(=C\c2cccc(Cl)c2)Cc2ccccc21	nt	nt	7%	nt	nt	nt
NC(=O)[C@H]1C[C@@H](O)[C@H](O)[C@H]2[C@@H]1SC(=Nc1ccc(Cl)cc1)N2CC1CCCCC1	nt	nt	28µM*	nt	nt	nt
CC(=O)Nc1ccccc1C(F)(F)F	-12%	0	0%	22%	-12%	3%
SMILES	Pol eta inh	PI5P4K alpha inh	ALOX12 inh	POLI inh	Pol kappa inh	POLB inh
S=c1[nH]c2ccc(Cl)cc2[nH]1	1%	?	?	-3%	-1%	?
CCC/C=N/Nc1nc2ccccc2s1	-21%	3	40µM*	101%	-10%	6%
O=C(CNC(=O)c1ccc(-c2ccccc2)cc1)OCc1ccc(Br)cc1	22µM*	3	-10%	110%	-2%	1%
O=C(NCCc1ccccc1)c1cc2ncc(Br)cn2n1	?	?	0%	?	-14%	40µM*
CC(C)C[C@@H]1N[C@H](C(=O)N2CCOCC2)Cc2cn(Cc3ccccn3)c3cccc1c23	nt	nt	4%[176 µM]	nt	nt	nt
Cc1cccc(C(=O)NNC(=S)NC(=O)/C=C/c2cccs2)c1	nt	nt	35µM*	nt	nt	nt
O=C(CCc1ncc(-c2ccccc2F)o1)Nc1ccc(F)cc1Cl	nt	nt	1%	nt	nt	nt
CNc1nnc(SCc2cc(C#N)ccc2F)s1	nt	nt	-20%	nt	nt	nt
O=C1CCN(S(=O)(=O)c2ccccc2)CCCN(S(=O)(=O)c2cccc(F)c2)CCN1	nt	nt	-7%	nt	nt	nt
CC(C)(C)c1ccccc1NC(=O)CCC(=O)O	nt	nt	-25%	nt	nt	nt
NC(=S)Cc1nc(-c2ccc(Cl)cc2)cs1	-13%	?	35µM*	43%	-7%	1%
Cc1ccc(Cc2c(-c3ccc(C#N)cc3)nc3ccc(Br)cn23)cc1	-7%	-6	20µM*	nt	nt	nt
CC1CCCCN1CC(=O)Nc1sc2c(c1C#N)CCC2 (centres undefined)	?	-17	-24%	?	-23%	?
COCCOC(=O)c1c(C)oc2ccc(OCc3ccccc3)cc12	-24%	31	6%	57%	-6%	83%
FC(F)(F)c1ccccc1-c1nc(NCc2cccnc2)c2ccccc2n1	nt	nt	45µM*	nt	-2%[60.1 µM]	nt
COc1ccc(-c2c(C)oc3cc(O)cc(O)c3c2=O)cc1OC	-12%	-2	?	-2%	0%	6%
CCn1c(COc2ccccc2)nnc1SCC(=O)N1CCc2ccccc2C1	nt	nt	3%	nt	nt	nt
CCOC(=O)c1ccc(NC(=O)Cn2ncc(Cl)c(Cl)c2=O)cc1	?	-72*	2%	28µM*	-13%	2%
Cc1ccc(NC(=O)c2cc(-c3ccc[nH]3)n[nH]2)cc1F	nt	nt	10µM*	nt	nt	nt
CCOC(=O)c1c(C)[nH]c(=S)c(C#N)c1-c1ccc(OC)cc1	-19%	nt	?	?	-8%	20%
Nc1ccc2nc(-c3ccc(Cl)cc3)[nH]c2c1	-23%	?	-2%	2%	14%	0%
CC(NC(=O)Nc1ccc(O)cc1)(C(F)(F)F)C(F)(F)F	-8%	18	-41%	11µM*	-21%	-1%
COCCCNC(=O)C1CC(=O)N(CCc2ccc(OC)c(OC)c2)C1 (centres undefined)	32µM*	3	124%	-4%	-18%	0%
Cc1ccc(-c2cc(-c3ccccc3)c(C#N)c(N)n2)o1	-8%	-58*	0.79µM*	-3%	-9%	12%
CNC(=S)N/N=C1\C(=O)c2cccc3cccc1c23	2%	1	8%	17%	-25%	14%
